Test in all cases: DAPPL (digital affinity profiling via proximity ligation, sequencing); 10 mM Tris-HCl pH 7.5, 50 mM NaCl, 1 mM DTT, 4% glycerol, room temperature, 30 min; GST-TFs on glutathione beads, 16-mer random dsDNA library, 0.1% formaldehyde crosslink after washing; high values mean tight binding
Assay [1] has as its target T1, FEV (Homo sapiens, UniProt Q99581 1-238).
T1 sequence: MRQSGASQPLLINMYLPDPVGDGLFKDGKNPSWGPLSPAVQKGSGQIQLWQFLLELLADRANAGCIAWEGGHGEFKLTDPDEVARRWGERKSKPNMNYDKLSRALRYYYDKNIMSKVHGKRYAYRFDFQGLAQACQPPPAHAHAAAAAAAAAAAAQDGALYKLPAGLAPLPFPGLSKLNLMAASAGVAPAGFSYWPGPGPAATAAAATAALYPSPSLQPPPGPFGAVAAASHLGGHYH
The note with it: protein: recombinant; tags: N-terminal GST; dsDNA, one strand shown. In a few lines: (§1)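 Human transcription factors carrying a GST fusion were produced in yeast, bound to glutathione beads, tagged with DNA barcodes and pooled together with a tag-only sample. Each pool was held with 200 nmole of a random double-stranded 16-mer DNA library in Tris/NaCl/DTT/glycerol buffer for 30 min at room temperature, then washed, crosslinked in 0.1% formaldehyde, proximity-ligated with BsaI/T4 ligase (1 h, 37 °C), PCR-amplified and sequenced on an Illumina NextSeq500. Binding signal is the read frequency of each hexamer for a given factor divided by its frequency in the tag-only sample.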

Assay [2] addresses ETV5 (Homo sapiens, UniProt P41161 1-510). The settings on record: protein: recombinant; tags: N-terminal GST; dsDNA, one strand shown. In a few lines:
as §1

Assay [3] deals with HSF1 (Homo sapiens, UniProt Q00613 1-529). The settings on record: protein: recombinant; tags: N-terminal GST; chain copies: 3; dsDNA, one strand shown. The method, boiled down:
as §1

In assay [4] the target is T2, SPIC (Homo sapiens, UniProt Q8N5J4 1-248).
T2 sequence: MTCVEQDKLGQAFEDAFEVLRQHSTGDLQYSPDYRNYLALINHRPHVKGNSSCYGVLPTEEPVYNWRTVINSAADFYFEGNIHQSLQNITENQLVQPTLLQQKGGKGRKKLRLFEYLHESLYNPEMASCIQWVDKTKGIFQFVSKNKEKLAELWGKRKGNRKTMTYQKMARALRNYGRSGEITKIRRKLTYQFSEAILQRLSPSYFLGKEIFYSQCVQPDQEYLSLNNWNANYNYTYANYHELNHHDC
The settings on record: protein: recombinant; tags: N-terminal GST; dsDNA, one strand shown. The method, boiled down: as §1

The target of assay [5] is ELF4 (Homo sapiens, UniProt Q99607 1-663). The settings on record: protein: recombinant; tags: N-terminal GST; dsDNA, one strand shown. The method, boiled down:
as §1

Assay [6] concerns the target T3, ELK4 (Homo sapiens, UniProt P28324-2 1-405).
T3 sequence: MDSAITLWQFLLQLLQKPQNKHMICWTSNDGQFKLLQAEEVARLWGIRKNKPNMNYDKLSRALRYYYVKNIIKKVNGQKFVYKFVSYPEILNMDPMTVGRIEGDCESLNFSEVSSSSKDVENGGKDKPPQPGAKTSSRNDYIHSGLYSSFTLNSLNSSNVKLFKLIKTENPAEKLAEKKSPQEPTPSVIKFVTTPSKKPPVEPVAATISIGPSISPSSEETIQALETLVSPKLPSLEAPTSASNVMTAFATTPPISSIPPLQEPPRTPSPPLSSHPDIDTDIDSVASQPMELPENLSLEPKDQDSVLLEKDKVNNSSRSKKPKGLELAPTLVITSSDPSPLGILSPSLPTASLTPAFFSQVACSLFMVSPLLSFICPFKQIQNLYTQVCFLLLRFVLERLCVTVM
The settings on record: protein: recombinant; tags: N-terminal GST; dsDNA, one strand shown. In a few lines: as §1

Assay [7] deals with T4, ETV2 (Homo sapiens, UniProt O00321 1-342).
T4 sequence: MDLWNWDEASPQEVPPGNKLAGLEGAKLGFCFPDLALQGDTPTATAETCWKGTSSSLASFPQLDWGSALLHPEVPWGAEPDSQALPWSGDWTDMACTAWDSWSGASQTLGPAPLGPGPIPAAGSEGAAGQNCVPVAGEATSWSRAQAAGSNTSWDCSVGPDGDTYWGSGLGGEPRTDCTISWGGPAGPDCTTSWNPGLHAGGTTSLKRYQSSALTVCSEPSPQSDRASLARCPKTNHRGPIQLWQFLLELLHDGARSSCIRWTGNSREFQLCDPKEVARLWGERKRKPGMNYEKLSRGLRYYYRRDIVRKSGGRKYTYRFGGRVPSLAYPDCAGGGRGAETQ
The note with it: protein: recombinant; tags: N-terminal GST; dsDNA, one strand shown. The method, boiled down: as §1

For assay [8], the target named is T5, ELF3 (Homo sapiens, UniProt P78545 1-371).
T5 sequence: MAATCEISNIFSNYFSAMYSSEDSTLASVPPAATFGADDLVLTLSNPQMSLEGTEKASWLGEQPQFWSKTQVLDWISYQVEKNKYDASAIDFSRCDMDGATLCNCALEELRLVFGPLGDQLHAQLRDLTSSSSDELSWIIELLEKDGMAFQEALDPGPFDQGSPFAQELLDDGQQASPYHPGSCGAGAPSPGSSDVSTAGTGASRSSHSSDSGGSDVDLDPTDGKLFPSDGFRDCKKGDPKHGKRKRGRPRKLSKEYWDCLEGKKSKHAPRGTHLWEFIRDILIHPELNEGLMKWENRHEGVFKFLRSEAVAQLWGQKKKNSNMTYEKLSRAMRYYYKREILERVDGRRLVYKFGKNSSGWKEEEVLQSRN
The settings on record: protein: recombinant; tags: N-terminal GST; dsDNA, one strand shown. The method, boiled down:
as §1

The target in assay [9] is CRX (Homo sapiens, UniProt O43186 1-299). The note with it: protein: recombinant; tags: N-terminal GST; dsDNA, one strand shown. In a few lines:
as §1

Assay [10] has as its target ETV1 (Homo sapiens, UniProt P50549 1-477). The note with it: protein: recombinant; tags: N-terminal GST; dsDNA, one strand shown. The method, boiled down: as §1
The target of assay [11] is T6, ERF (Homo sapiens, UniProt P50548 1-548).
T6 sequence: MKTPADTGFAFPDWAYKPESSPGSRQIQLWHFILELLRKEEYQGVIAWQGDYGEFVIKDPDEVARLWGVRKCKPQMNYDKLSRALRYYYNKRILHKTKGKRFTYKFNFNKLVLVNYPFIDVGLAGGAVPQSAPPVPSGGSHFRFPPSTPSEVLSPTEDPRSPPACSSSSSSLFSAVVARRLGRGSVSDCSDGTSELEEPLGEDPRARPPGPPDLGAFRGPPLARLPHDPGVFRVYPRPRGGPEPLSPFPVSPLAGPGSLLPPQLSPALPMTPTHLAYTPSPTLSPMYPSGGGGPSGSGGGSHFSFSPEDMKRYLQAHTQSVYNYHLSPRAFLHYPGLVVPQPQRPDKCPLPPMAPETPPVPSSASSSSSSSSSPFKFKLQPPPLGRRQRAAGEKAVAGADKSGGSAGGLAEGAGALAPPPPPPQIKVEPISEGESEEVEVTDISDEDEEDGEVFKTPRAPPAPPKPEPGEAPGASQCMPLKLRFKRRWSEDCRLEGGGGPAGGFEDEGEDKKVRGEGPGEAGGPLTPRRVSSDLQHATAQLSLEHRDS
The settings on record: protein: recombinant; tags: N-terminal GST; dsDNA, one strand shown. The method, boiled down:
as §1

Assay [12] has as its target T7, ETV3L (Homo sapiens, UniProt Q6ZN32 1-361).
T7 sequence: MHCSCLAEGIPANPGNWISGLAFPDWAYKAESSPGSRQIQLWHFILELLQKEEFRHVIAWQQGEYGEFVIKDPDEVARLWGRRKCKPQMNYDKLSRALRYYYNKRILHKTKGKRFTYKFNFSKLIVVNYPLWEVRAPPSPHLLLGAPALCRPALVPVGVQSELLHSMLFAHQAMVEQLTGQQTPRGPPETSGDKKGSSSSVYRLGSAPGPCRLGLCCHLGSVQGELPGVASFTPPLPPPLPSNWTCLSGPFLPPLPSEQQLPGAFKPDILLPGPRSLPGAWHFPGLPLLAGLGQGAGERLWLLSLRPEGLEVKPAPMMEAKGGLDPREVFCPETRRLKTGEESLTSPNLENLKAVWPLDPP
The settings on record: protein: recombinant; tags: N-terminal GST; dsDNA, one strand shown. In a few lines:
as §1

For assay [13], the target named is T8, ETS2 (Homo sapiens, UniProt P15036 1-469).
T8 sequence: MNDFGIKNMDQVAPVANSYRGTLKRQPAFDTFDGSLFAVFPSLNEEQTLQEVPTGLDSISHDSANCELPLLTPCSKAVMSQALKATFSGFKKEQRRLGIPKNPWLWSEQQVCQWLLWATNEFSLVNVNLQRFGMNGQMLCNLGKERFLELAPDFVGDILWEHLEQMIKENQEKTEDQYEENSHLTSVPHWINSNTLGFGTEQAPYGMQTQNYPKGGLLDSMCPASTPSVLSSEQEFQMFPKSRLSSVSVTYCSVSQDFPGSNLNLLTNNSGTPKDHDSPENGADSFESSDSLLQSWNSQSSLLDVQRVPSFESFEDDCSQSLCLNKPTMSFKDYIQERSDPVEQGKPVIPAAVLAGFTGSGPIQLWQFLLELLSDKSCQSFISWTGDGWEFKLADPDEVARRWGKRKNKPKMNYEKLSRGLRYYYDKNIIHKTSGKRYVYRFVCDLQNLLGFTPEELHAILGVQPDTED
The settings on record: protein: recombinant; tags: N-terminal GST; dsDNA, one strand shown. The method, boiled down:
as §1

For assay [14], the target named is T9, SPDEF (Homo sapiens, UniProt O95238 1-335).
T9 sequence: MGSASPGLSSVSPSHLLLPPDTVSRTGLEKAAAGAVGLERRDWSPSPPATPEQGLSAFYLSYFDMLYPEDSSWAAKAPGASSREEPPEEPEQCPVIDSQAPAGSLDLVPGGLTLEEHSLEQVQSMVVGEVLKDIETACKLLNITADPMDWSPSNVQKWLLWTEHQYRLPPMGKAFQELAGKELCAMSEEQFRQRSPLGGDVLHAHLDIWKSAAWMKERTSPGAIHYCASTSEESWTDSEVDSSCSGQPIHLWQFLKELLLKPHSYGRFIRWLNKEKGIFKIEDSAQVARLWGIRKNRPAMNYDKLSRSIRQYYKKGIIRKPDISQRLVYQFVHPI
The settings on record: protein: recombinant; tags: N-terminal GST; dsDNA, one strand shown. The method, boiled down:
as §1

The target in assay [15] is T10, ETV7 (Homo sapiens, UniProt Q9Y603 1-341).
T10 sequence: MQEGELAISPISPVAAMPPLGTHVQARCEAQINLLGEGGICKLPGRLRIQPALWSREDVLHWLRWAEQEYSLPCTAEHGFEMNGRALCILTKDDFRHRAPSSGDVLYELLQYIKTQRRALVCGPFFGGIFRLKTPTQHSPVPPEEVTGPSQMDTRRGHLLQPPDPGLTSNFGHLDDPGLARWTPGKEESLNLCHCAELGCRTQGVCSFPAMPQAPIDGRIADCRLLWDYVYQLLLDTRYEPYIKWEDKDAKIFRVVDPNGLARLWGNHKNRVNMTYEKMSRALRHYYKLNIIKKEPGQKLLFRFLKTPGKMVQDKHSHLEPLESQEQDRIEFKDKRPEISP
The note with it: protein: recombinant; tags: N-terminal GST; dsDNA, one strand shown. In a few lines:
as §1

In assay [16] the target is T11, ELF5 (Homo sapiens, UniProt Q9UKW6-2 1-255).
T11 sequence: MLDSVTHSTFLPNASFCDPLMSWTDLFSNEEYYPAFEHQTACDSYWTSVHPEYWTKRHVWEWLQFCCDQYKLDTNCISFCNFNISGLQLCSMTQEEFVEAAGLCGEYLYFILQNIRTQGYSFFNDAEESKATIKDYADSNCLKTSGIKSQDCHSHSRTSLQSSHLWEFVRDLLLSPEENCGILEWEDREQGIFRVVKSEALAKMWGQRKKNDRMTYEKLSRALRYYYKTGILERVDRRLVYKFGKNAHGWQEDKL
The settings on record: protein: recombinant; tags: N-terminal GST; dsDNA, one strand shown. In a few lines: as §1

The target of assay [17] is T12, ETV3 (Homo sapiens, UniProt P41162-2 1-143).
T12 sequence: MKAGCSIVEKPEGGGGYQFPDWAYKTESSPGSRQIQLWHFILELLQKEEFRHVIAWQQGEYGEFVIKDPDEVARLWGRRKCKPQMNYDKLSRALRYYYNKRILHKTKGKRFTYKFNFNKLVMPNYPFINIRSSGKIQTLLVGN
The note with it: protein: recombinant; tags: N-terminal GST; dsDNA, one strand shown. The method, boiled down: as §1

The target in assay [18] is ETV6 (Homo sapiens, UniProt P41212 1-452). The settings on record: protein: recombinant; tags: N-terminal GST; dsDNA, one strand shown. The method, boiled down: as §1
Chain of ETV6 (P41212 whole entry): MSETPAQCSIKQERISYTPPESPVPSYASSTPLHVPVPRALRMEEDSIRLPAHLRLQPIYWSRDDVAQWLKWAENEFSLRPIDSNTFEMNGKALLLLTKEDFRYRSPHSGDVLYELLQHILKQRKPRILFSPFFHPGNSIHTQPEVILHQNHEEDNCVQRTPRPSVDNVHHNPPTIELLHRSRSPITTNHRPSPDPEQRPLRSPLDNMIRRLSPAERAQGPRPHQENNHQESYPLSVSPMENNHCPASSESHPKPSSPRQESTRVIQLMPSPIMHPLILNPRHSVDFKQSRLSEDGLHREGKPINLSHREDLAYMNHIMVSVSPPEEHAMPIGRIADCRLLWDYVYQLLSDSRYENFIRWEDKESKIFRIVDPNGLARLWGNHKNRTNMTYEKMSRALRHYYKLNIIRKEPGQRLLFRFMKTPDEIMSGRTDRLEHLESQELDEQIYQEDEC

Chain of ELF4 (Q99607 whole entry): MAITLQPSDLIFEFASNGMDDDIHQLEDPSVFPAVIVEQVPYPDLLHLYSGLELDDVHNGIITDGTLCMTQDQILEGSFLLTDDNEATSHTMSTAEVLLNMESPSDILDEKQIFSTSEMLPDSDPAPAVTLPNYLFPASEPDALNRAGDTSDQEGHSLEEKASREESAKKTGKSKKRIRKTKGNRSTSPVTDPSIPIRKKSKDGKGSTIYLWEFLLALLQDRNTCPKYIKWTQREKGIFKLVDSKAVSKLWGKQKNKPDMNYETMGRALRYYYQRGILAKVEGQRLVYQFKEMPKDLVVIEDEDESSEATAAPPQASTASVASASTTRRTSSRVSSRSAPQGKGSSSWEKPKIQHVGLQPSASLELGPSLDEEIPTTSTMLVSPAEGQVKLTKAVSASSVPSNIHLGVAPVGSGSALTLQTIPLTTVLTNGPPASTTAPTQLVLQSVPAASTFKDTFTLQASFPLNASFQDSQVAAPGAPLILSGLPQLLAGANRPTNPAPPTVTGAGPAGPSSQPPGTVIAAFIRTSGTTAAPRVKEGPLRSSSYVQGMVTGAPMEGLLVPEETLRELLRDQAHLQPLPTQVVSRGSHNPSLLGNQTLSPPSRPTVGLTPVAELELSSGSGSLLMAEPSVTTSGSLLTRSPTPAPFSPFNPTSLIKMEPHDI
Chain of CRX (O43186 whole entry): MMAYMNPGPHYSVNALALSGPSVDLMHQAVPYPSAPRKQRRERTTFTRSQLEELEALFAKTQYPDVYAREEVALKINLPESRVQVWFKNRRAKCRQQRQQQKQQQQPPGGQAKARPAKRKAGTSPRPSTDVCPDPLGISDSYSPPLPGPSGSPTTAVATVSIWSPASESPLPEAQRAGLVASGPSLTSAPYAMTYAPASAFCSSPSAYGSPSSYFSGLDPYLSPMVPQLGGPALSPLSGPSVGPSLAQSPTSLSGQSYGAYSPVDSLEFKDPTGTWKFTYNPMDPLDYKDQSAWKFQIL
Chain of HSF1 (Q00613 whole entry): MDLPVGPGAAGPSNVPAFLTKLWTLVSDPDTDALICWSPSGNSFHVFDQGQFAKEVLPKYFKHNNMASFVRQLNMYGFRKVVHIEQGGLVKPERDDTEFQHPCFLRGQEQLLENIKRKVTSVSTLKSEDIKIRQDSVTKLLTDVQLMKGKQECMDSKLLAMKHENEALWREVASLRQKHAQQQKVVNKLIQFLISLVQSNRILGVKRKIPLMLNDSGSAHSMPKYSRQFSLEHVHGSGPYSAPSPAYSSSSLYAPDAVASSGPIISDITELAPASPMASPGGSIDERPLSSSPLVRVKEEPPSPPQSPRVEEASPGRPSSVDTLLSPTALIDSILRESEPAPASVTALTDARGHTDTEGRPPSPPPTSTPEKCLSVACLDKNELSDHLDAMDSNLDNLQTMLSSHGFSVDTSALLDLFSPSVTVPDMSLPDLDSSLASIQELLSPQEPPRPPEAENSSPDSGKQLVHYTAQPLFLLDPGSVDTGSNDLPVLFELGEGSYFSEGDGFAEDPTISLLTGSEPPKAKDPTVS
Chain of ETV5 (P41161 whole entry): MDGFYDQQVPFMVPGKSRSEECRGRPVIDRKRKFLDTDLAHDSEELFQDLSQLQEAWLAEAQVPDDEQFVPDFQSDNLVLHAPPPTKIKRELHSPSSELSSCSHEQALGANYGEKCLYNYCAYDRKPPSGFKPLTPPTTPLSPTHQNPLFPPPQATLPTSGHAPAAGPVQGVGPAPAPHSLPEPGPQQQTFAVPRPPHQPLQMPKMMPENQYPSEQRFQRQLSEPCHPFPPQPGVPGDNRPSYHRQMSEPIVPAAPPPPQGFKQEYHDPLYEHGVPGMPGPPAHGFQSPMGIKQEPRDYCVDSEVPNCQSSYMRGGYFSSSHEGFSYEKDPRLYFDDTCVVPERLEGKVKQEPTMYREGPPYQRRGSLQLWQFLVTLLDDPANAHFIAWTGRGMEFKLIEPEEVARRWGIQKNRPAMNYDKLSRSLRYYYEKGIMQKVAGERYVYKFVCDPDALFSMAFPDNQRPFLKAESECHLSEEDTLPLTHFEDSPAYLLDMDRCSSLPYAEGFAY
Chain of ETV1 (P50549 whole entry): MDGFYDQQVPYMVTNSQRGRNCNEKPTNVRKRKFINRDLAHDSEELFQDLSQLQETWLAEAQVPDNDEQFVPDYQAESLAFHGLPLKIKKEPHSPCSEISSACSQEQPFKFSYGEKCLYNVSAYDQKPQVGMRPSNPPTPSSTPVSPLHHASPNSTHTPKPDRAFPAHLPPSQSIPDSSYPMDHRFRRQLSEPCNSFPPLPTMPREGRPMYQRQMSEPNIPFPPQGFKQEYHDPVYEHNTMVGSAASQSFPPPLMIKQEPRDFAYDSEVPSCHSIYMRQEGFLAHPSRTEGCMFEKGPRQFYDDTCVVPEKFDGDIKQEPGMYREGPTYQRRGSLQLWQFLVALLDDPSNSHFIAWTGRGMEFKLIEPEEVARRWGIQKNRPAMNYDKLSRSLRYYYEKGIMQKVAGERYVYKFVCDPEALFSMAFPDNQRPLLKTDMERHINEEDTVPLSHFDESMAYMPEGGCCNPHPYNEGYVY

Consider TATACG, for which the binding signal in assay [1] was 1.18 fold enrichment (6-mer frequency, TF over GST control); in assay [2] it was 1.25 fold enrichment (6-mer frequency, TF over GST control); in assay [3], 1.27 fold enrichment (6-mer frequency, TF over GST control); in assay [4], 1.1 fold enrichment (6-mer frequency, TF over GST control); in [5] it was 1.31 fold enrichment (6-mer frequency, TF over GST control); in assay [6], 1.14 fold enrichment (6-mer frequency, TF over GST control). The binding signal was 1.15 fold enrichment (6-mer frequency, TF over GST control) in assay [7]; 1.26 fold enrichment (6-mer frequency, TF over GST control) in assay [8]; 1.39 fold enrichment (6-mer frequency, TF over GST control) in [9]; 1.32 fold enrichment (6-mer frequency, TF over GST control) in assay [10]; 1.39 fold enrichment (6-mer frequency, TF over GST control) in assay [11]; 1.15 fold enrichment (6-mer frequency, TF over GST control) in [12]. The binding signal is 1.37 fold enrichment (6-mer frequency, TF over GST control) in assay [13]; 1.39 fold enrichment (6-mer frequency, TF over GST control) in assay [14]; 1.39 fold enrichment (6-mer frequency, TF over GST control) in assay [15]; 1.35 fold enrichment (6-mer frequency, TF over GST control) in assay [16]; 1.3 fold enrichment (6-mer frequency, TF over GST control) in assay [17]; 1.23 fold enrichment (6-mer frequency, TF over GST control) in assay [18].

For the origin of these results see publication PMC7862700, “An all-to-all approach to the identification of sequence-specific readers for epigenetic DNA modifications on cytosine”.
